Measured values reported in PubChem BioAssay AID686978 (National Center for Advancing Translational Sciences (NCATS), 2013).
Hit rate of the full screen: of about 420,000 compounds, about 64,000 (15%) were called active. Another 27% or so got no clear call; they are omitted. The call rests on the fitted dose curve; in most records, active means well fitted inhibition curve with a large enough effect; inconclusive means small, poorly fitted or top-dose-only effect; inactive means flat fitted curve, though single readings scatter. A selection follows.

assay: qHTS for Inhibitors of human tyrosyl-DNA phosphodiesterase 1 (TDP1): qHTS in cells in absence of CPT; conditions: DT40 Tdp1-/- hTDP1 cells, no CPT, ATP luminescence, 48 h; activity change, negative = growth inhibition: at 46.2 µM (top of the series); further: nearly all actives have a fitted effect of over 55% in size
Procedure, shortened: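 No-CPT arm: Tdp1-/-;hTDP1 DT40 cells (400/well) plus compounds, incubated ≥48 hr at 37 °C. Readout CellTiter-Glo luminescence.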
On the % scale 0 is the no-effect control and ±100 the full control effect; potency means the concentration at half of the fitted maximal effect.

Row | SMILES | activity change, negative = growth inhibition | Potency
1 | COc1cccc2cc(-c3nc(Cl)c4c5c(sc4n3)CC(C)CC5)c(=O)oc12 (stereo not drawn) | -0.111% (inactive) | –
2 | O=c1[nH]c(CN2CCOCC2)nc2cc(Cl)ccc12 | -17.7% (inactive) | –
3 | O=C(COC(=O)c1ncc(Cl)c(Cl)c1Cl)NNC(=O)c1ccccc1 | -13.8% (inactive) | –
4 | CC/C(=N\NC(=S)NC(C)C)c1ccc(OC(F)F)cc1 | – | 16.4 µM (active)
5 | CC(C)Oc1ccc(CN2CCC2(C)C(=O)NCc2ccc(C(F)(F)F)cc2)cc1 (stereo not drawn) | – | 14.6 µM (active)
6 | CC[C@H](C)C(=O)N[C@H]1CCCN1C(=O)/C=C/c1ccccc1 | 7.88% (inactive) | –
7 | COc1ccc(CC2c3cc(OC)c(OC)cc3CC[N+]2(C)CCC(=O)OCCCCCOC(=O)CC[N+]2(C)CCc3cc(OC)c(OC)cc3C2Cc2ccc(OC)c(OC)c2)cc1OC (stereo not drawn) | – | 13 µM (active)
8 | O=C(NCc1ccc(F)cc1)c1cc(C2CCCCN2C(=O)c2ccccn2)on1 (stereo not drawn) | – | 20.6 µM (active)
9 | CC(=O)Nc1ccc(S(=O)(=O)NC2(C(F)(F)F)C(=O)Nc3c2c(=O)[nH]c(=O)n3Cc2ccccc2)cc1 (stereo not drawn) | -32.8% (inactive) | –
10 | CC1CCN(CC(=O)Nc2nccs2)CC1 | -8.17% (inactive) | –
11 | C=CCOC(=O)c1ccccc1C(=O)OCC=C | -12.2% (inactive) | –
12 | Cc1ccc(NC(=O)CN2c3ccccc3S(=O)(=O)c3ccccc32)cc1F | – | 18.4 µM (active)
13 | O=C(Cc1ccccc1)N1CCN(S(=O)(=O)c2ccc([N+](=O)[O-])cc2)CC1 | -11.9% (inactive) | –
14 | CS(=O)(=O)N(CC(=O)NC1CCCC1)Cc1ccc(F)cc1 | -6.2% (inactive) | –
15 | COc1ccc(CN(C)C(=O)Cc2ccsc2)c(OC)c1OC | -6.23% (inactive) | –
16 | CCCC(=O)Nc1ccc2c(c1)nc(CCNC(=O)c1ccco1)n2C | -9.29% (inactive) | –
17 | O=c1[nH]snc1-c1c(Cl)cccc1Cl | 2.16% (inactive) | –
18 | O=C(Nc1ccncc1)c1ccc(Cl)c([N+](=O)[O-])c1 | – | 14.6 µM (active)
19 | CCn1c(=O)cc(O)c2ccccc21 | -9.55% (inactive) | –
20 | COCCCNC(=S)NNC(=O)C(O)(c1ccccc1)c1ccccc1 | -6.89% (inactive) | –
21 | CN1CCN(C(CNS(=O)(=O)c2cccs2)c2cccnc2)CC1 (stereo not drawn) | 7.04% (inactive) | –
22 | CC1=C(N2CCN(c3ncccn3)CC2)CCC1=O | 9.41% (inactive) | –
23 | O=C(NC(=S)Nc1ccc(Cl)c(C(=O)O)c1)c1cncc(Br)c1 | 24.7% (inactive) | –
24 | CC1CCN(C(=O)CCNC(=O)c2ccccc2)CC1 | -1.19% (inactive) | –
25 | Cc1ccc(-n2nc(N)c3c(=O)oc(N(C)C)nc32)cc1 | -0.449% (inactive) | –
26 | COc1ccccc1-c1nnc(SCC(=O)Nc2cc(C)on2)o1 | 8.42% (inactive) | –

Row | SMILES | activity change, negative = growth inhibition | Potency
27 | CC(C)CN1CC(C)C(=O)N(c2ccccc2)C1=S (stereo not drawn) | – | inactive
28 | CN(C(=O)c1ccc(NC(=O)Cc2cccc(NC(=O)C3CCN(C(=O)c4ccccc4)CC3)c2)cc1)C1CC1 | 1.83% (inactive) | –
29 | CCc1ccccc1NC(=O)CSc1nnc(-c2ccncc2)o1 | -5.21% (inactive) | –
30 | Cc1ccc(C(=O)NC(=S)Nc2ccccc2C)cc1 | – | inactive
31 | CCN(CC(=O)Nc1ccc(NC(C)=O)cc1)C(=O)C1CC(=O)N(c2ccc3c(c2)OCCO3)C1 (stereo not drawn) | -28.8% (inactive) | –
32 | Cc1ccc(C(=O)N/N=C\c2cc(Br)c(Br)o2)cn1 | – | 16.4 µM (active)
33 | Cc1cc(C)c2c(-n3cccc3)c(C(=O)NNS(=O)(=O)c3ccc(F)cc3)sc2n1 | 3.21% (inactive) | –
34 | CCN1CCCC1CNC(=O)Cn1cnc2ccc(S(=O)(=O)N3CCC(C)CC3)cc2c1=O (stereo not drawn) | 14.1% (inactive) | –
35 | CCn1c(N)c(Br)c(=O)[nH]c1=O | 0.126% (inactive) | –
36 | COc1cccc(CNC(=O)c2cc(=O)[nH]c3ccc(S(=O)(=O)N4CCCCC4)cc23)c1 | -11.7% (inactive) | –
37 | Fc1ccc(COc2cccc(-c3n[nH]c(=S)o3)c2)cc1 | 1.3% (inactive) | –
38 | CC1(C)CC(=O)C=C(Nc2ccccc2)C1 | 0.545% (inactive) | –
39 | CC(C)OC(=O)Cn1nc(C(F)(F)F)c2c1CCCC2 | -2.71% (inactive) | –
40 | CC1(C)O[C@@H]2CC3C4C[C@H](F)C5=CC(=O)C=CC5(C)C4C(O)CC3(C)[C@]2(C(=O)CO)O1 (stereo partly drawn) | -13.1% (inactive) | –
41 | Cc1ccccc1CNC(=O)C(=O)NCC(c1cccs1)S(=O)(=O)c1cccs1 (stereo not drawn) | – | 14.6 µM (active)
42 | CC(C)Oc1ccc(C(=O)NC(C)(C)CO)cc1 | -14.9% (inactive) | –
43 | CCOc1ccc(S(=O)(=O)N2CCCCCC2)c2ccccc12 | -29.8% (inactive) | –
44 | CCN(C(=O)COC(=O)Cc1c(F)cccc1Cl)c1c(N)n(Cc2ccccc2)c(=O)[nH]c1=O | -19.8% (inactive) | –
45 | CCOc1ccc(CCNC(=O)c2cc3c(=O)n(C)c4ccccc4c3n2C)cc1 | – | 14.6 µM (active)
46 | Cc1cccc(C(=O)c2cccc(C)c2)c1 | -9.07% (inactive) | –
47 | Cn1c(=N)n(CC(O)c2cccs2)c2ccccc21 (stereo not drawn) | -23.5% (inactive) | –
48 | C=C(C)c1cccc(C(C)(C)NC(=O)NCCN(CC)CC)c1 | 0.602% (inactive) | –
49 | O=C(Nc1ccccc1Cl)Nn1cnnc1 | 2.76% (inactive) | –
50 | Cc1ccnc(-n2sc3ccccc3c2=O)n1 | – | 5.17 µM (active)
51 | Cn1cc(C(=O)c2ccc(Cl)cc2Cl)cc1C(=O)NN | -21.6% (inactive) | –
52 | CO[C@@H]1CN(C)C(=O)c2cc(NC(=O)C3CC3)ccc2OC[C@H](C)N(C(=O)CN2CCOCC2)C[C@@H]1C | -1.78% (inactive) | –

Row | SMILES | activity change, negative = growth inhibition | Potency
53 | Cc1nc(-c2ccccc2)sc1-c1nnc(C2CC2)o1 | -14.2% (inactive) | –
54 | CCN(C(=O)Nc1cccc2ccccc12)c1ccccc1 | – | 20.6 µM (active)
55 | CCOc1ccc(N(CC)C(=O)c2cc3c(=O)oc4ccccc4c3s2)cc1 | -25.6% (inactive) | –
56 | CC(=O)Nc1ccc(NC(=O)CCCNC(=O)c2ccc(Cl)cc2)cc1 | -6.67% (inactive) | –
57 | O=S(=O)(NCc1cccnc1)c1ccc(Cl)nc1 | -17.2% (inactive) | –
58 | CC(Nc1ccc([N+](=O)[O-])cc1[N+](=O)[O-])c1ccccc1 (stereo not drawn) | – | 20.6 µM (active)
59 | COc1ccc(NC(=O)CN2C(=O)NC(C)(c3ccccc3)C2=O)cn1 (stereo not drawn) | 5.71% (inactive) | –
60 | CCNS(=O)(=O)c1cc(-c2nnc(Nc3cccc(C(F)(F)F)c3)c3ccccc23)ccc1C | – | 5.8 µM (active)
61 | CC1(C)S[C@@H]2[C@H](N=CN3CCCCCC3)C(=O)N2[C@H]1C(=O)O | -23.2% (inactive) | –
62 | CCCn1c2ccccc2c2cnn(CC(=O)NCC3CCN(Cc4ccc(C)cc4)CC3)c(=O)c21 | – | 10.3 µM (active)
63 | O=c1[nH]c2c(c(=O)n1Cc1ccccc1)CCC2 | -29.1% (inactive) | –
64 | Cc1nc(Cl)c(C#N)c2c1CCCC2 | -8.66% (inactive) | –
65 | COCC1CCN(C(=O)C2CCC(=O)N(CC3CCCCC3)C2)CC1 (stereo not drawn) | 10.1% (inactive) | –
66 | COc1ccc(NC(=O)c2sc3nc(C)nc(N4CCN(c5ccccn5)CC4)c3c2C)c(OC)c1 | – | 11.6 µM (active)
67 | CCn1c(SCC(=O)NCc2ccco2)nnc1-c1ccc(N)cc1 | – | inactive
68 | C=CCN1CN(S(=O)(=O)c2ccc(OC)cc2)c2nc3ccccc3nc21 | 11.2% (inactive) | –
69 | COCCNC(=O)CSc1c(C)cnc2c1c(=O)n(C)c(=O)n2C | 1.96% (inactive) | –
70 | O=C(O)C(=Cc1ccccc1[N+](=O)[O-])c1ccccc1 | -12.4% (inactive) | –
71 | CCN1C(=NCc2ccc(OC)cc2)N[C@@H](CCc2ccccc2)[C@H](C(=O)NCc2ccc(OC)cc2)[C@H]1C | – | 9.2 µM (active)
72 | CC(C)(C)Cc1nnc(NC(=O)c2cc(-c3ccccc3)nc3ccccc23)s1 | -26.7% (inactive) | –
73 | NC(=O)CSc1nnc(-c2cccc(S(=O)(=O)N3CCOCC3)c2)o1 | -10.2% (inactive) | –
74 | Cc1cccc(NC(=O)CCn2c(=O)oc3ccccc32)c1 | 5.57% (inactive) | –
75 | CN(C)c1ccc(/C=c2\[nH]c(=O)/c(=C/c3ccc(N(C)C)cc3)[nH]c2=O)cc1 | -15.2% (inactive) | –
76 | O=C(c1cnccn1)N1CCN(S(=O)(=O)c2cccc(Cl)c2)CC1 | -6.3% (inactive) | –
77 | COc1ccc(C2CC(c3cccc(OC)c3)=NN2c2ccc(S(N)(=O)=O)cc2)cc1 (stereo not drawn) | – | inactive
78 | CC(=O)NC(C)(C)C1CC=C(C)/C(=N\O)C1 (stereo not drawn) | 7.54% (inactive) | –

Row | SMILES | activity change, negative = growth inhibition | Potency
79 | N[C@@H](Cc1ccccc1)C(=O)N1CCC(C(=O)NCC(=O)Nc2ccc(F)cc2)CC1 | -4.57% (inactive) | –
80 | O=C(NCCC1=CCCCC1)c1ccc2c(c1)N(Cc1ccccc1F)C(=O)c1ccccc1S2(=O)=O | – | 16.4 µM (active)
81 | COc1ccc(S(=O)(=O)N2CCC(C(=O)N3CCCC3)CC2)cc1C | -17.4% (inactive) | –
82 | COc1cc(OC)cc(/C(N)=N/O)c1 | 0.324% (inactive) | –
83 | Cc1ccc(CC(=O)Nc2cccc(C#N)c2)cc1 | -11.9% (inactive) | –
84 | C=CCNc1cnn(-c2ccc(C)cc2)c(=O)c1Cl | -2.77% (inactive) | –
85 | CC(=O)N1CCN(Cc2cc(=O)oc3cc(C)ccc23)CC1 | 5.29% (inactive) | –
86 | CCOC(=O)c1ccc(NC(=S)N2CCN(c3ccccn3)CC2)cc1 | -3.2% (inactive) | –
87 | CC(C)(C)NC(=O)NC(=O)COC(=O)C1c2ccccc2Oc2ccccc21 | -11.4% (inactive) | –
88 | Cc1cc(NC(=O)CN2C(=O)NC(CC(C)C)C2=O)no1 (stereo not drawn) | 17.8% (inactive) | –
89 | Nc1ccc2c(c1)C(=Cc1cccnc1)c1ccccc1-2 | -8.08% (inactive) | –
90 | COc1ccc(CNC(=O)CSc2n[nH]c(N)n2)cc1OC | -13.1% (inactive) | –
91 | COc1cc(/C=N/NC(=O)c2cc(-c3ccccc3C)nc3ccccc23)cc(OC)c1O | – | 6.51 µM (active)
92 | O=C(c1cc(C(=O)N2CCN(c3ccc(F)cc3)CC2)cc([N+](=O)[O-])c1)N1CCN(c2ccc(F)cc2)CC1 | – | 4.61 µM (active)
93 | Cc1nnc(SCC2=C(C(=O)O)N3C(=O)C(NC(=O)Cn4nc(C)c(Cl)c4C)C3SC2)s1 (stereo not drawn) | 3.68% (inactive) | –
94 | CCOCCOC(=O)C1=C(C)N(C)C(=O)NC1c1ccccc1F (stereo not drawn) | -14.8% (inactive) | –
95 | CN1CCC(OC(=O)COc2ccc(Cl)cc2Cl)CC1 | 0.589% (inactive) | –
96 | CN1CCn2cnc(C(=O)NCC(=O)OC(C)(C)C)c2C1=O | 3.77% (inactive) | –
97 | CN(N)c1nc(N2CCCC2)nc(N2CCCC2)n1 | -15.5% (inactive) | –
98 | COCc1cc(C)nc2sc3c(=O)n(-c4cccc5ccccc45)nnc3c12 | -15.1% (inactive) | –
99 | c1ccc(-c2cn3cccnc3n2)cc1 | -1.58% (inactive) | –
100 | COc1cccc(/C=C2/SC(=S)N(CC(=O)NC3C=CS(=O)(=O)C3)C2=O)c1 (stereo not drawn) | – | inactive
101 | COc1ccc(-c2cc(C(=O)N(C)CC(=O)Nc3ccccc3Cl)c3ccccc3n2)cc1OC | – | 9.2 µM (active)
102 | CC1=CC2=NC(=O)CC(C)(C(=O)N(CC(=O)NC(C)(C)C)Cc3ccccc3)N2C=C1 (stereo not drawn) | -4.59% (inactive) | –
103 | COc1ccc(C2=CC(c3cccc(OC)c3)n3nnnc3N2)cc1 (stereo not drawn) | – | 29.1 µM (active)
